# Measured potencies and affinities stand elsewhere. Unmarked numbers belong to inactive results.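 The calls were made as follows: active = cell killing whose fitted half-effect concentration is at most twice the top valid dose tested; inconclusive = flat curve with 30 to 70% killing, or a poor fit; inactive = effect in the rising direction, plus the rest.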
# Assay: A549 cell cytotoxicity, dose response, cytotoxicity control, ATP luminescence, cherry-pick, set 2 (AID 1053124);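 also: 0% = neutral control wells and -100% = mitoxantrone 10 µM positive control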
# Conditions: A549 viability, ATP luminescence (CellTiter-Glo), 72 h; series mostly up to 26 µM; activity change, negative = cytotoxicity: at the top concentration
row,Compound,"activity change, negative = cytotoxicity [%]"
1,CCc1nnc(NC(=O)c2ccc(-c3ccccc3F)o2)s1,-5.84
2,CCOc1ccc2nc(NCCNC(=O)CC)c(C#N)cc2c1,-8.92
3,COc1ccccc1OCc1ccc(C(=O)N(C)c2ccccc2)o1,-0.768
4,CCOC1=NN(c2ncc(C(F)(F)F)cc2Cl)C(=O)C1,-4.45
